Where “and” joins values, the source holds several entries; their conditions need not be identical. Equal values may be shown once. Results filed as inconclusive are left out. Calls of active or inactive are those of the source. How the source made its calls, unless noted: active means hit-call score of the fitted dose curve at least 0.9, where 1 is the maximum; inactive means score below 0.9.
What was measured:
[1] = biological target: Retinoic acid receptor RXR-alpha (Homo sapiens) (UniProt P19793); experiment: OT_NURR1_NURR1RXRa_1440: Odyssey Thera (OT) 24-hour HEK293T Protein Complementation Assay for Nurr1/retinoid X receptor (RXR) (AID 2283386; active means hit-call score of the fitted dose curve at least 0.9, where 1 is the maximum)
Method in brief: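 HEK293T protein-fragment complementation of Nurr1 and RXRα fused to reporter fragments; compounds 24 h. Fluorescence gain from reconstituted reporter fitted versus DMSO.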

[2] = biological target: Peroxisome proliferator-activated receptor gamma (Homo sapiens) (UniProt P37231); experiment: OT_PPARg_PPARgSRC1_0480: Odyssey Thera (OT) 8-hour Protein-Complementation Assay for Peroxisome Proliferator-activated Receptor Gamma / SRC-1 Co-activator (AID 2283387; active means hit-call score of the fitted dose curve at least 0.9, where 1 is the maximum)
Method in brief: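 Split-YFP (IFP1/IFP2) PPARg/SRC-1 reporter, HEK293T, 37 °C, 5% CO2; 8 h compound; formaldehyde fix + Draq5; high-content imaging, N/C ratio, ≥350 cells/image, positive direction vs DMSO.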

[3] = biological target: Peroxisome proliferator-activated receptor gamma (Homo sapiens) (UniProt P37231); experiment: OT_PPARg_PPARgSRC1_1440: Odyssey Thera (OT) 24-hour Protein-Complementation Assay for Peroxisome Proliferator-activated Receptor Gamma/ SRC-1 Co-activator (AID 2283388; active means hit-call score of the fitted dose curve at least 0.9, where 1 is the maximum)
Method in brief: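 HEK293T cells transiently transfected with PPARg and SRC-1 fused via (Gly4Ser)2 linker to split Venus YFP fragments (IFP1/IFP2) were dosed 24 h; fixed, Draq5-stained, imaged at 488/635 nm; nuclear/cytoplasmic fluorescence ratio scored versus DMSO baseline, gain-of-signal.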

[4] = read-out: Tumor necrosis factor receptor superfamily member 6 (Homo sapiens) (UniProt P25445); experiment: LTEA_HepaRG_FAS: Life Technologies and Expression Analysis (LTEA) Assay for Fas cell surface death receptor (FAS) using HepaRG (AID 2283447); details: mRNA level, 48 h; actives raise or lower the signal
Method in brief: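 FAS transcript level was measured by TaqMan qRT-PCR against three housekeeping genes after 48 h chemical exposure. Cells were HepaRG, 0.5% DMSO vehicle, with a top concentration of 100 uM and half-log dilutions over eight points, in duplicate.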

[5] = read-out: Fatty acid synthase (Homo sapiens) (UniProt P49327); experiment: LTEA_HepaRG_FASN: Life Technologies and Expression Analysis (LTEA) Assay for Fatty Acid Synthase (FASN) using HepaRG (AID 2283448); details: mRNA level, 48 h; actives raise or lower the signal
Method in brief: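 Differentiated HepaRG cells in serum-free induction medium exposed 48 h in duplicate to eight half-log concentrations, top 100 uM, 0.5% DMSO. FASN mRNA by qRT-PCR normalised to ACTB, GAPDH, POLR2A; bidirectional fit versus DMSO.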

[6] = read-out: Cyclin D1 (CCND1), CCND1 (gene 595); experiment: LTEA_HepaRG_CCND1: Life Technologies and Expression Analysis (LTEA) Assay for Cyclin D1 (CCND1) using HepaRG (AID 2283451); details: mRNA level, 48 h; actives raise or lower the signal;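 on AC50: TaqMan qRT-PCR transcript level normalised to ACTB GAPDH and POLR2A housekeeping genes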
Method in brief: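 Differentiated human HepaRG cells in serum-free induction medium were exposed 48 h to eight half-log concentrations up to 100 uM in 0.5% DMSO; mRNA quantified by TaqMan qRT-PCR, normalized to ACTB, GAPDH, POLR2A, fitted bidirectionally versus DMSO.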

[7] = read-out: catalase (CAT), CAT (gene 847); experiment: LTEA_HepaRG_CAT: Life Technologies and Expression Analysis (LTEA) Assay for catalase (CAT) using HepaRG (AID 2283452); details: mRNA level, 48 h; actives raise or lower the signal;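 on AC50: TaqMan qRT-PCR signal normalized to ACTB GAPDH and POLR2A housekeeping genes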
Method in brief: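 Expression of CAT was quantified by TaqMan qRT-PCR with ACTB/GAPDH/POLR2A normalization after 48 h chemical exposure of HepaRG. Eight-point half-log series, top 100 uM, in 0.5% DMSO; gain or loss fitted against vehicle.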

[8] = read-out: flavin-containing dimethylaniline monooxygenases 3 (FMO3), FMO3 (gene 2328); experiment: LTEA_HepaRG_FMO3: Life Technologies and Expression Analysis (LTEA) Assay for flavin-containing dimethylaniline monooxygenases 3 (FMO3) using HepaRG (AID 2283453); details: mRNA level, 48 h; actives raise or lower the signal
Method in brief: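 Differentiated HepaRG cells in serum-free induction medium, exposed 48 h in duplicate to 8 half-log concentrations up to 100 uM in 0.5% DMSO. FMO3 mRNA by qRT-PCR, normalized to ACTB, GAPDH, POLR2A; bidirectional fit vs DMSO.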

[9] = CEETOX_H295R_OHPREG: CeeTox H295R High-throughput Steroidogenesis Assay for OH-Pregnenolone (OHPREG) (AID 2283434); details: actives raise or lower the signal
Method in brief: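 Hormone levels in spent medium were measured by tandem mass spectrometry following liquid-liquid extraction. Cells (H295R) had been forskolin-stimulated (10 uM, 48 h) before a 48 h chemical exposure at 0.1% DMSO, with activity fitted in both directions against DMSO.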

[10] = CEETOX_H295R_OHPROG: CeeTox H295R High-throughput Steroidogenesis Assay for OH-Progesterone (OHPROG) (AID 2283435); details: actives raise or lower the signal
Method in brief: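 H295R adrenal cells prestimulated 48 h with 10 uM forskolin, then exposed 48 h to chemical (0.1% DMSO final). 17alpha-hydroxyprogesterone in medium quantified by HPLC-MS/MS; bidirectional fit versus DMSO, with MTT viability measured in the same wells.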

[11] = CEETOX_H295R_PROG: CeeTox H295R High-throughput Steroidogenesis Assay for Progesterone (PROG) (AID 2283442); details: actives raise or lower the signal;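 on AC50: human H295R adrenal cells primed with 10 µM forskolin before dosing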
Method in brief: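 H295R human adrenal cells were prestimulated with 10 uM forskolin for 48 h, then exposed to test chemical (0.1% DMSO final) for 48 h. Medium progesterone was MTBE-extracted and quantified by HPLC-MS/MS, with bidirectional fitting against DMSO.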

[12] = read-out: Cyclin D2 (CCND2), CCND2 (gene 894); experiment: LTEA_HepaRG_CCND2: Life Technologies and Expression Analysis (LTEA) Assay for Cyclin D2 (CCND2) using HepaRG (AID 2283449); details: mRNA level, 48 h; actives raise or lower the signal
Method in brief: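 Read-out is CCND2 mRNA level measured by qRT-PCR in human HepaRG liver cells and normalised to three housekeeping genes. Chemicals were applied for 48 h at up to 100 uM, with gain or loss fitted relative to 0.5% DMSO.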

[13] = read-out: Cyclin Dependent Kinase Inhibitor 1A (CDKN1A), CDKN1A (gene 1026); experiment: LTEA_HepaRG_CDKN1A: Life Technologies and Expression Analysis (LTEA) Assay for Cyclin Dependent Kinase Inhibitor 1A (CDKN1A) using HepaRG (AID 2283450); details: mRNA level, 48 h; actives raise or lower the signal
Method in brief: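 Differentiated human HepaRG cells, pre-cultured 48 h, were exposed in duplicate for 48 h in serum-free induction medium to eight half-log concentrations up to 100 uM (0.5% DMSO). CDKN1A mRNA was measured by qRT-PCR, normalized to ACTB/GAPDH/POLR2A, bidirectionally fitted versus DMSO.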

[14] = CEETOX_H295R_11DCORT: CeeTox H295R High-throughput Steroidogenesis Assay for 11-Deoxycortisol (11DCORT) (AID 2283432); details: actives raise or lower the signal
Method in brief: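 Steroidogenesis in human H295R cells: 48 h chemical exposure after forskolin priming, 11-deoxycortisol measured by LC-MS/MS.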

[15] = CEETOX_H295R_CORTIC: CeeTox H295R High-throughput Steroidogenesis Assay for Corticosterone (CORTIC) (AID 2283437); details: actives raise or lower the signal;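 further: corticosterone secreted into medium quantified by mass spectrometry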
Method in brief: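 Corticosterone secreted into medium is measured by reverse-phase HPLC with tandem MS following liquid-liquid extraction. Cells are forskolin-stimulated (10 uM, 48 h) before 48 h test exposure; activity fitted in both directions against DMSO.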

[16] = CEETOX_H295R_CORTISOL: CeeTox H295R High-throughput Steroidogenesis Assay for Cortisol (AID 2283438); details: actives raise or lower the signal;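 further: cortisol secreted into medium quantified by LC-MS/MS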
Method in brief: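 Forskolin-primed H295R cells (10 uM, 48 h) treated 48 h with test chemical in 0.1% DMSO. Cortisol in medium quantified by MTBE extraction and HPLC-MS/MS; bidirectional fit vs DMSO, MTT viability in same wells.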

[17] = CEETOX_H295R_DOC: CeeTox H295R High-throughput Steroidogenesis Assay for DOC (AID 2283439); details: actives raise or lower the signal
Method in brief: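 H295R cells prestimulated 48 h with 10 uM forskolin, then exposed 48 h to test chemical (0.1% DMSO final). Medium 11-deoxycorticosterone measured by HPLC-MS/MS after MTBE extraction; bidirectional fit vs DMSO, viability checked by MTT in same wells.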

[18] = CEETOX_H295R_ESTRADIOL: CeeTox H295R High-throughput Steroidogenesis Assay for Estradiol (AID 2283440); details: actives raise or lower the signal;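 further: estradiol secreted into medium quantified by LC-MS/MS after dansyl derivatisation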
Method in brief: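 H295R adrenocortical cells were prestimulated with 10 uM forskolin for 48 h, then exposed to test chemical in 0.1% DMSO for 48 h. Medium estradiol was extracted with MTBE, dansyl-derivatized and quantified by HPLC-MS/MS; bidirectional fit versus DMSO.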

[19] = CEETOX_H295R_ESTRONE: CeeTox H295R High-throughput Steroidogenesis Assay for Estrone (AID 2283441); details: actives raise or lower the signal;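 further: estrone secreted into medium measured by LC-MS/MS after dansyl derivatization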
Method in brief: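 H295R cells prestimulated 48 h with 10 uM forskolin, then exposed 48 h to chemicals in 0.1% DMSO final; estrone in medium extracted with MTBE, dansyl-derivatized, quantified by HPLC-MS/MS; bidirectional fitting versus DMSO, viability by MTT.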

Peroxisome proliferator-activated receptor gamma (Homo sapiens), sequence (P37231 whole entry, looked up, the tested form may be a part): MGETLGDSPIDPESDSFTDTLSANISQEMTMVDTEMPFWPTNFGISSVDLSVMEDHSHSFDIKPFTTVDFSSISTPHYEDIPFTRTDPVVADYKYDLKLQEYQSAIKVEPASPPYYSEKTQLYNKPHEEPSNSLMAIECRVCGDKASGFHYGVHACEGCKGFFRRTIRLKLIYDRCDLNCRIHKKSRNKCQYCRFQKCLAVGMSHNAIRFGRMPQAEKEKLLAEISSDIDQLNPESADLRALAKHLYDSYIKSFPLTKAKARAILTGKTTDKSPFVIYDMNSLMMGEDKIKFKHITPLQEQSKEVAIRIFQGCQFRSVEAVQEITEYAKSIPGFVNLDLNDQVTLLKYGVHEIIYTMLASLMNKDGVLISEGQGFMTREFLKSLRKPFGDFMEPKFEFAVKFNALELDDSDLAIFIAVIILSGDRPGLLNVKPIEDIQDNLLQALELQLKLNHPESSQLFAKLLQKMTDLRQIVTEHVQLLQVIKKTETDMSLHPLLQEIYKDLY
Fatty acid synthase (Homo sapiens), sequence (P49327 whole entry, looked up): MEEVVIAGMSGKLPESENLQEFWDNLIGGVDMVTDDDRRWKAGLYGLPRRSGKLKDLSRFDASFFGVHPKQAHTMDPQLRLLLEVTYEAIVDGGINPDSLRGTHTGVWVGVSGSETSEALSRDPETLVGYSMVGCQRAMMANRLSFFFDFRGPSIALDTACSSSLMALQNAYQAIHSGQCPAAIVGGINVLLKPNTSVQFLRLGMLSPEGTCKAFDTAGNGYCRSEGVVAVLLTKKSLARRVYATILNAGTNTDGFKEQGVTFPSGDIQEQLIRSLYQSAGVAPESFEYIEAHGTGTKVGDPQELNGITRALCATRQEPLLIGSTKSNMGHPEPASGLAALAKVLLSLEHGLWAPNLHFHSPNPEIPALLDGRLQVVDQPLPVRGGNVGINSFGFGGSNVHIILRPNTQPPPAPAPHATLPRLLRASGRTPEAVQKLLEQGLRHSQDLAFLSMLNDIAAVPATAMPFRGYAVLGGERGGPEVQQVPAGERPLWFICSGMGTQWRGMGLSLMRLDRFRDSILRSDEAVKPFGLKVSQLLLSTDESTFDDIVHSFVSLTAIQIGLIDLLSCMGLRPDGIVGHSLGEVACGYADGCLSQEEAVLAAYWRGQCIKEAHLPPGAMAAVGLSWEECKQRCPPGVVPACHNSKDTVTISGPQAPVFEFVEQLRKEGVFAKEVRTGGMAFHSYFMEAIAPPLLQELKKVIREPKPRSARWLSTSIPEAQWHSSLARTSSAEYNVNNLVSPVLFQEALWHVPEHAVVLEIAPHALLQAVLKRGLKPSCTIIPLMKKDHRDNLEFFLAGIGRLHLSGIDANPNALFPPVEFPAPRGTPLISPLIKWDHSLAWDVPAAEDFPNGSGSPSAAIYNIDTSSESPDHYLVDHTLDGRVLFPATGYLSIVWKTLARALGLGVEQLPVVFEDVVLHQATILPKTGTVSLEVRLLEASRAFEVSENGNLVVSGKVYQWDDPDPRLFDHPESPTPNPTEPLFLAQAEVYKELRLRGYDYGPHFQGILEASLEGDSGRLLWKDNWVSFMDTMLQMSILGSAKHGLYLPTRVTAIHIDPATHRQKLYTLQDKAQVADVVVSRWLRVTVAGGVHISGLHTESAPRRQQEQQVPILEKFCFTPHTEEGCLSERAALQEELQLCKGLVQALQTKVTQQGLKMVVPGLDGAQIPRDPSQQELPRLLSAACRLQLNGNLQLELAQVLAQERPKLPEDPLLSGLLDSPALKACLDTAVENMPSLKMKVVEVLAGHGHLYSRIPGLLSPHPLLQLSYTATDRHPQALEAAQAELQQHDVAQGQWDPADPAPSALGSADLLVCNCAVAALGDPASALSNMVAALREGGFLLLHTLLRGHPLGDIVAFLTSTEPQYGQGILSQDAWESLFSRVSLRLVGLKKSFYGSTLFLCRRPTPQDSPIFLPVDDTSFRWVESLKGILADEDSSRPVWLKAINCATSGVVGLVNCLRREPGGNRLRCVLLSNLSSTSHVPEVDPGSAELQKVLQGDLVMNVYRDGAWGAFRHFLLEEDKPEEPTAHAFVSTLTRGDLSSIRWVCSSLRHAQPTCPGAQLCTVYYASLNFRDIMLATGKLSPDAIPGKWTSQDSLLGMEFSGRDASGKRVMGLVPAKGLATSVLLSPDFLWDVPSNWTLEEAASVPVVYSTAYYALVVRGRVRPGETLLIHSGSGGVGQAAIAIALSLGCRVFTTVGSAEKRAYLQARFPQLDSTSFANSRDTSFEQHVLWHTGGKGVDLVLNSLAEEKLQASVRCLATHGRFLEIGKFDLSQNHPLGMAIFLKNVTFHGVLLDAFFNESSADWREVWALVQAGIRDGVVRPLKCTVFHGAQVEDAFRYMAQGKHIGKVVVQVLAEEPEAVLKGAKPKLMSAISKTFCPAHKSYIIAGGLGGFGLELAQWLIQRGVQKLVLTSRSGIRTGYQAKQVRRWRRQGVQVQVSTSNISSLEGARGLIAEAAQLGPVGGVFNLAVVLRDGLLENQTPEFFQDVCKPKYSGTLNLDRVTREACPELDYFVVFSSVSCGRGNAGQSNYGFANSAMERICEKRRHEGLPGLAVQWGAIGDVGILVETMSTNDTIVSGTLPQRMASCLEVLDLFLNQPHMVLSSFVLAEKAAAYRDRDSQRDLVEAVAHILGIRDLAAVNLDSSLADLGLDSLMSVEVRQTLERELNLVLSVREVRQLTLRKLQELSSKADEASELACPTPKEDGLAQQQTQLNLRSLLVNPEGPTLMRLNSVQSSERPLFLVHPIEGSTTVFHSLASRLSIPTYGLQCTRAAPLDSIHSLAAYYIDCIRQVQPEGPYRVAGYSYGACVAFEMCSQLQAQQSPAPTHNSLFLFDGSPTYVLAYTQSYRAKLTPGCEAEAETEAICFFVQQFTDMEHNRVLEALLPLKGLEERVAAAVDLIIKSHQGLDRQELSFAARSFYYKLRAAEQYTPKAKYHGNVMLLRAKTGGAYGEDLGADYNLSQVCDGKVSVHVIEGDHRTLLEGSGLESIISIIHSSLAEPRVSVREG
Retinoic acid receptor RXR-alpha (Homo sapiens), sequence (P19793 whole entry, looked up, the tested form may be a part): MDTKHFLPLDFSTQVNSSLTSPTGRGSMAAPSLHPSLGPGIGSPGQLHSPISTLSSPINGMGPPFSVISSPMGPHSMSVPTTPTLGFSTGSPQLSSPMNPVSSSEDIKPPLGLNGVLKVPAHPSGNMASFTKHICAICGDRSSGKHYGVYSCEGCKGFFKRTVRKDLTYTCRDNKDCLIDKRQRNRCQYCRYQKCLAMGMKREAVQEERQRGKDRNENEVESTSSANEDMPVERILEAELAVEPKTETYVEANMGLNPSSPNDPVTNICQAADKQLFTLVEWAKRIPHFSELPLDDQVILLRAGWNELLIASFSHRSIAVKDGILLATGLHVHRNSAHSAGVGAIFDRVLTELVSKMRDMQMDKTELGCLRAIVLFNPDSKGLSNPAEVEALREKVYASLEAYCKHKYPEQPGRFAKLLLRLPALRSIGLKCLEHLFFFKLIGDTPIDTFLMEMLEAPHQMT

In the case of `CC(C)=CCCC(C)CCO` (centres undefined), the outcome [1] is reported as “inactive”, the outcome [2] is reported as “inactive” and the outcome [3] is reported as “inactive”. The outcome [4] was “inactive”, the outcome [5] was “inactive” and the outcome [6] was “inactive”. The outcome [7] was “inactive” and the outcome [8] was “inactive”.
With `CCc1cc(SCc2sc(-c3ccc(C(F)(F)F)cc3)nc2CN2CCN(c3ccc(OC)cc3)CC2)ccc1OCC(=O)O` the AC50 [2] was 345 nM (active) and 1.09 µM (active), the AC50 [3] was 723 nM (active) and 1.02 µM (active) and the AC50 [4] was 26.2 µM (active). The AC50 [5] was 71.3 µM (active), the AC50 [6] was 93.4 µM (active) and the AC50 [7] was 93.7 µM (active). For the same molecule, the AC50 [8] was 5.55 µM (active).
For `CCOCCOCCOCCO`, the outcome [1] was “inactive”, the outcome [2] was “inactive” and the outcome [3] was “inactive”. For the same molecule, the outcome [5] was “inactive”, the outcome [6] was “inactive” and the outcome [7] was “inactive”. For the same molecule, the outcome [8] was “inactive”.
For `Cc1c(-c2cccnc2)c2ccccc2n1CCCCC(=O)O`, the outcome [2] was “inactive”, the outcome [3] was “inactive” and the outcome [9] was “inactive”. The outcome [10] was “inactive”, the AC50 [11] was 7.25 µM (active) and the outcome [4] was “inactive”. For the same molecule, the outcome [5] was “inactive”, the outcome [12] was “inactive” and the outcome [13] was “inactive”. The outcome [6] was “inactive”, the outcome [7] was “inactive” and the outcome [8] was “inactive”.
For `COc1cccc(-c2ccc(/C=C\CN3CCCCCC3)cc2Cl)c1`, the outcome [2] was “inactive”, the outcome [3] was “inactive” and the outcome [14] was “inactive”. For the same molecule, the outcome [9] was “inactive”, the outcome [10] was “inactive” and the outcome [15] was “inactive”. For the same molecule, the outcome [16] was “inactive”, the outcome [17] was “inactive” and the outcome [18] was “inactive”. For the same molecule, the outcome [19] was “inactive”, the outcome [11] was “inactive” and the AC50 [4] was 77.5 µM (active). For the same molecule, the AC50 [5] was 45.2 µM (active), the outcome [13] was “inactive” and the AC50 [6] was 72.2 µM (active). The AC50 [7] was 69.7 µM (active) and the AC50 [8] was 68.8 µM (active).
In the case of `CCCCCCCCCCCCc1ccccc1`, the outcome [2] is reported as “inactive”, the outcome [3] is reported as “inactive” and the outcome [4] is reported as “inactive”. The outcome [5] was “inactive”, the outcome [6] was “inactive” and the outcome [7] was “inactive”. The outcome [8] was “inactive”.
For `NC(=O)NO`, the outcome [1] was “inactive”, the outcome [4] was “inactive” and the outcome [5] was “inactive”. The outcome [12] was “inactive”, the outcome [13] was “inactive” and the outcome [6] was “inactive”. The outcome [7] was “inactive” and the outcome [8] was “inactive”.
For `O=C(O)CC(O)C(=O)O` (centres undefined), the outcome [1] was “inactive”, the outcome [2] was “inactive” and the outcome [3] was “inactive”. The outcome [4] was “inactive”, the outcome [5] was “inactive” and the outcome [6] was “inactive”. The outcome [7] was “inactive” and the outcome [8] was “inactive”.

— PubChem BioAssay (EPA / NIEHS)
